Where a name gives a salt, the structure may show the parent alone. ± gives the standard deviation or the standard deviation of the averaged measurements.
Experiments:
Conditions in all cases: 25 µM; exposure: 24-48 hpf
[1] = system: Danio rerio Tg(wt1b:EGFP) embryo, pronephros; experiment: glomerular separation, fold change vs DMSO control; higher = glomeruli further apart (abnormal)
Method in brief: (§1)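 Using a Fiji macro, distances and angles were calculated from 16 reference points set by hand on maximum projections of pronephroi imaged dorsally (470 nm, 10 z-slices) in agarose-filled 96-well plates. The dechorionated Tg(wt1b:EGFP) zebrafish embryos had received 25 μM compound in 0.5% DMSO in HEPES-buffered E3 with 0.003% PTU from 24 to 48 hpf at 28.5°C. Values more than 2 SD from a feature's mean were excluded. Each feature appears as a fold change over the mean of DMSO-treated embryos from the same day.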

[2] = system: Danio rerio Tg(wt1b:EGFP) embryo, pronephros; experiment: glomerular width (mean of left and right), fold change vs DMSO control; higher = wider glomerulus
Method in brief: as §1

[3] = system: Danio rerio Tg(wt1b:EGFP) embryo, pronephros; experiment: fraction of imaged embryos annotated as normal kidney; higher = less nephrotoxic; extreme values may be limits of the assay
Method in brief: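 Tricaine-anaesthetised Tg(wt1b:EGFP) zebrafish larvae were oriented dorsally in agarose-filled 96-well plates, and their pronephroi were recorded by widefield fluorescence at 470 nm in 10 z-slices. Before this, the dechorionated embryos had been exposed in 12-well plates to 25 μM compound in 0.5% DMSO and 5 mM HEPES-buffered E3 with 0.003% PTU, from 24 to 48 hpf at 28.5°C. Maximum projections were annotated manually for each embryo, and the read-out is the fraction per treatment classed as normal kidney.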

[4] = system: Danio rerio Tg(wt1b:EGFP) embryo, pronephros; experiment: pronephric angle neck segment to proximal convoluted tubule (mean of left and right), fold change vs DMSO control; higher = larger pronephric angle
Method in brief: as §1

Structure (SMILES) | glomerular separation [1] | glomerular width [2] | fraction of imaged embryos annotated as normal kidney [3] | pronephric angle neck segment [4]
COCCOC(=O)C1=C(C)NC(C)=C(C(=O)OC(C)C)C1c1cccc([N+](=O)[O-])c1 (stereo unspecified) [Nimodipine] | 1.64 ± 1.1 | 0.786 ± 0.066 | 0.5 | 0.954 ± 0.049
COC(=O)Nc1nc2cc(Sc3ccccc3)ccc2[nH]1 [Fenbendazole] | 4 ± 2.6 | 0.568 ± 0.027 | 0 | 1.8 ± 0.13
Cc1ncc(C[n+]2csc(CCO)c2C)c(N)n1 [Thiamine hydrochloride] | 0.951 ± 0.4 | 1.1 ± 0.036 | 0.917 | 0.994 ± 0.025
CNCC[C@@H](Oc1ccccc1C)c1ccccc1 [Tomoxetine hydrochloride] | 1.04 ± 0.55 | 0.979 ± 0.023 | 0.75 | 1 ± 0.022
CC(=O)OCC1=C(C(=O)O)N2C(=O)[C@@H](NC(=O)Cc3cccs3)[C@H]2SC1 [Cephalothin sodium salt] | 0.848 ± 0.31 | 0.923 ± 0.08 | 1 | 1.02 ± 0.028
OCC(O)CN1CCN(c2ccccc2)CC1 (racemic) [Dropropizine (R,S)] | 0.917 ± 0.28 | 1.002 ± 0.0079 | 0.75 | 1.03 ± 0.038
C[C@]12C=CC(=O)C=C1CC[C@@H]1[C@@H]2[C@@H](O)C[C@@]2(C)[C@H]1CC[C@]2(O)C(=O)CO [Prednisolone] | 1.36 ± 0.94 | 1.22 ± 0.043 | 0.75 | 1.04 ± 0.02
CC(C)(C)c1ccc(C(O)CCCN2CCC(C(O)(c3ccccc3)c3ccccc3)CC2)cc1 (stereo unspecified) [Terfenadine] | 0.943 ± 0.3 | 1.023 ± 0.0083 | 0.583 | 1.02 ± 0.039
CCCCC(CC)CN1CN(CC(CC)CCCC)CC(C)(N)C1 (stereo unspecified) [Hexetidine] | 1.05 ± 0.29 | 0.9542 ± 0.0081 | 0.75 | 0.9331 ± 0.005
Cc1ccc(C(=O)c2ccc(CC(=O)O)n2C)cc1 [Tolmetin sodium salt dihydrate] | 1.55 ± 0.69 | 1.006 ± 0.0038 | 0.333 | 1 ± 0.075
NC(CO)C(=O)NNCc1ccc(O)c(O)c1O (stereo unspecified) [Benserazide hydrochloride] | 1.17 ± 0.44 | 1.01 ± 0.071 | 0.667 | 1.05 ± 0.039
NS(=O)(=O)c1cc(C(=O)O)cc(N2CCCC2)c1Oc1ccccc1 [Piretanide] | 1.08 ± 0.68 | 1.02 ± 0.048 | 0.917 | 1.03 ± 0.038
C[C@@H]1[C@H](O)[C@@H](C)/C=C/C=C/C=C/C=C/C=C/C=C/C=C/[C@H](O[C@@H]2O[C@H](C)[C@@H](O)[C@H](N)[C@@H]2O)C[C@@H]2O[C@](O)(C[C@@H](O)C[C@@H](O)[C@H](O)CC[C@@H](O)C[C@@H](O)CC(=O)O[C@H]1C)C[C@H](O)[C@H]2C(=O)O [Amphotericin B] | 3.69 ± 2.9 | 0.907 ± 0.13 | 0 | 1.59 ± 0.016
Cc1nccn1CC1CCc2c(c3ccccc3n2C)C1=O (stereo unspecified) [Ondansetron Hydrochloride] | 1.05 ± 0.35 | 1.011 ± 0.01 | 0.833 | 0.96132 ± 0.00094
